PubChem BioAssay
For some assays here: Measured potencies and affinities stand elsewhere. Activity calls are given as the source filed them. Unless noted, no rule for the calls is given here.

Legend:
[1] = antimalarial activity against Dd2 strain (AID 2302;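 active = growth inhibition above 50% at the single 2 µM test dose, taken to imply half-maximal potency below 2 µM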;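 also: 0% = DMSO untreated growth and 100% = chloroquine plus artemisinin killed control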); conditions: P. falciparum Dd2 in RBCs, LDH growth readout, 72 h; at 2 µM; hits give high values
[2] = HepG2 cytotoxicity, primary screen, cytotoxicity control for P. falciparum antimalarial project, cell-based, ATP luminescence (AID 2303;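 active = inhibition above 50%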;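 also: 0% = DMSO wells and 100% = digitonin-killed cells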); conditions: HepG2 viability, 24-48 h, at 10 µM, hits give high values
[3] = target: L-lactate dehydrogenase (Plasmodium falciparum (isolate CDC / Honduras)) (UniProt Q27743); experiment: PfLDH activity inhibition – cell lysate, 3D7 strain, counter-screen for P. falciparum growth inhibition project (AID 2304);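 also: 0% = vehicle and 100% = reference inhibitor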; conditions: P. falciparum 3D7 crude extract, LDH APAD/NBT absorbance; at 2 µM; hits give high values
[4] = inhibition of 3D7 malaria parasite growth – strain 3D7 (AID 2306);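 also: 0% = DMSO wells and 100% = chloroquine plus artemisinin control wells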; conditions: P. falciparum 3D7 erythrocytic growth, LDH absorbance, 72 h; at 2 µM; hits give high values
[5] = target: Calcium-dependent protein kinase 1 (Plasmodium falciparum (isolate 3D7)) (UniProt P62344); experiment: PfCDPK1 kinase inhibitors, biochemical, TCAMS library (AID 1159585; cut-off not given, nearly all actives have IC50 up to about 0.98 µM;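 also: inhibitors leave more ATP so luminescence rises with inhibition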); conditions: recombinant PfCDPK1, Kinase-Glo ATP depletion luminescence
[6] = target: Plasmodium falciparum protein kinase 6 (PK6, PF3D7_1337100) (UniProt Q8IDW1); experiment: PfPK6 kinase inhibitors, biochemical, TCAMS library (AID 1159586); conditions: recombinant PfPK6, Kinase-Glo ATP depletion luminescence
[7] = target: Protein kinase 7 (PK7), Plasmodium falciparum 3D7 (PF3D7_0213400) (UniProt Q7YTF7); experiment: inhibition of Plasmodium PK7 catalytic activity – biochemical, TCAMS antimalarial set, Kinase-Glo luminescence (AID 1159587); conditions: recombinant PfPK7, Kinase-Glo ATP depletion luminescence
[8] = target: Calcium-dependent protein kinase 4 (Plasmodium falciparum (isolate 3D7)) (UniProt Q8IBS5); experiment: PfCDPK4 kinase inhibitors, biochemical, TCAMS library (AID 1159588; cut-off not given, nearly all actives have IC50 up to about 0.91 µM); conditions: recombinant PfCDPK4, Kinase-Glo ATP depletion luminescence
Sequence of Calcium-dependent protein kinase 4 (Plasmodium falciparum (isolate 3D7)) (Q8IBS5 whole entry, looked up): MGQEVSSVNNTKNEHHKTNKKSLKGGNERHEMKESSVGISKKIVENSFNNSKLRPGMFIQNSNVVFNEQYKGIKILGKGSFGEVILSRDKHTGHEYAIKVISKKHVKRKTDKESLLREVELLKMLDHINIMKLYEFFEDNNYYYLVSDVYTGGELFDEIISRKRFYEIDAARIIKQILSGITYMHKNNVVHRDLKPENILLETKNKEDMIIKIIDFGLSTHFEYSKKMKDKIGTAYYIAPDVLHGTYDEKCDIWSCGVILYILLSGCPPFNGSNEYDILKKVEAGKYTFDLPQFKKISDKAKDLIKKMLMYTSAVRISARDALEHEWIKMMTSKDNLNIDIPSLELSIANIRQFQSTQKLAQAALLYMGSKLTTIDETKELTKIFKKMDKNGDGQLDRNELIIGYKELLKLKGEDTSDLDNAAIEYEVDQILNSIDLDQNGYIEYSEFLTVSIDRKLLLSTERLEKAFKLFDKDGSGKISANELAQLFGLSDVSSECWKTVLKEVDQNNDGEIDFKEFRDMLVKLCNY

Sequence of Calcium-dependent protein kinase 1 (Plasmodium falciparum (isolate 3D7)) (P62344 whole entry, looked up): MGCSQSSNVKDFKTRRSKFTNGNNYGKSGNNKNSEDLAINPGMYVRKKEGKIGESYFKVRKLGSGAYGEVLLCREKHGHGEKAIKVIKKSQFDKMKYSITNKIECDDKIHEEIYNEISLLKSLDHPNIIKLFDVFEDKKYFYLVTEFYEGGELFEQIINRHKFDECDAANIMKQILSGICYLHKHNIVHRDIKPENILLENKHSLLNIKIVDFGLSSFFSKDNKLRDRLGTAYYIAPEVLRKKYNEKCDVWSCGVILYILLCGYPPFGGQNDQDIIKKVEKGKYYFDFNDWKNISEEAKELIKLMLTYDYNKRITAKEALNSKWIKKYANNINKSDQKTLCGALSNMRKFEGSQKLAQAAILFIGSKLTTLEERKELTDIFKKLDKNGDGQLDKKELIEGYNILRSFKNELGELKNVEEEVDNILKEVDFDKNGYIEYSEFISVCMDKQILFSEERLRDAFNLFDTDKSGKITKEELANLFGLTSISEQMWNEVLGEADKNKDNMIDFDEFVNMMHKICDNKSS
Sequence of Plasmodium falciparum protein kinase 6 (PK6, PF3D7_1337100) (Q8IDW1 1-305): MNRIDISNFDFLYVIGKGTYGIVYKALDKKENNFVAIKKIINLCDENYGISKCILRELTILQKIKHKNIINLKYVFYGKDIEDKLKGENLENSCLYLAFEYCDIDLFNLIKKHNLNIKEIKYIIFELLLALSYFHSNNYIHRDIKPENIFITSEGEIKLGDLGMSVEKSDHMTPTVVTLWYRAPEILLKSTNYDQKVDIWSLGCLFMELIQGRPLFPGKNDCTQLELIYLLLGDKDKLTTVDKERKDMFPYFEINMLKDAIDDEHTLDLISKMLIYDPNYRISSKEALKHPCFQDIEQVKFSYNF
Sequence of Protein kinase 7 (PK7), Plasmodium falciparum 3D7 (PF3D7_0213400) (Q7YTF7 1-343): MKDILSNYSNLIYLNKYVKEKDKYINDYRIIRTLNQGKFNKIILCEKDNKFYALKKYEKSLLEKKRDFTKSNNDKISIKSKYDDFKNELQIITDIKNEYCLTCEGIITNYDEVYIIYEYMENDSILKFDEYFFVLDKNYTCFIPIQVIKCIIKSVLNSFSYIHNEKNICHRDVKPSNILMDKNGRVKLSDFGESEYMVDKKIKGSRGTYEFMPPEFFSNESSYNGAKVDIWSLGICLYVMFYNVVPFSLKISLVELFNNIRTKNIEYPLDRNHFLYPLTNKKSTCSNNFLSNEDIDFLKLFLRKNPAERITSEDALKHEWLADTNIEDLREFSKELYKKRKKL
Sequence of L-lactate dehydrogenase (Plasmodium falciparum (isolate CDC / Honduras)) (Q27743 whole entry, looked up): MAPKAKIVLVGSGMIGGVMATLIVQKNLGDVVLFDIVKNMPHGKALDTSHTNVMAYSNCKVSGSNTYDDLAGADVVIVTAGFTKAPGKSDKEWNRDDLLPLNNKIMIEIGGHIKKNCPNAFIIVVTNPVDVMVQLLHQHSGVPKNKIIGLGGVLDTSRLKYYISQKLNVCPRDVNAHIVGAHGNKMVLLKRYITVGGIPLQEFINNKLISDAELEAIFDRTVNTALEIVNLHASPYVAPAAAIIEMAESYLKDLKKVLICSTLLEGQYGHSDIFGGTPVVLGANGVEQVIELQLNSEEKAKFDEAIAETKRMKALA

Cc1cccc2[nH]c(-c3ccc(-c4ccc(CNCCNC(=O)c5ccnn5C)cc4)s3)nc12
inactive: inhibition [2] 20% | inhibition [3] -1% | outcome [5] | outcome [6] | outcome [7] | outcome [8]
active: growth inhibition [1] 97% | growth inhibition [4] 101%

CCCCCN1CCCC(NS(=O)(=O)c2cccc(C(=O)Nc3cccc(C(F)(F)F)c3)c2)C1 (stereo not given)
active: growth inhibition [4] 86%
inactive: growth inhibition [1] 5% | inhibition [2] 22% | inhibition [3] -2% | outcome [5] | outcome [6] | outcome [7] | outcome [8]

CCOc1cc(C)ccc1C1CCN(CCCCNC(=O)c2ccc(-c3ccc(C(F)(F)F)cn3)cc2)CC1
inactive: growth inhibition [1] 45% | inhibition [3] 5% | outcome [5] | outcome [6] | outcome [7] | outcome [8]
active: inhibition [2] 55% | growth inhibition [4] 99%

Cc1cccc2[nH]c(-c3ccc(-c4ccc(CNCc5ccc(S(C)(=O)=O)cc5)cc4)cc3)nc12
inactive: growth inhibition [1] 38% | inhibition [2] 19% | inhibition [3] -1% | outcome [5] | outcome [6] | outcome [7] | outcome [8]
active: growth inhibition [4] 93%

COc1cc2ncnc(Nc3ccc(OCc4ccccc4)c(C(F)(F)F)c3)c2cc1OC
active: growth inhibition [1] 78% | growth inhibition [4] 101%
inactive: inhibition [2] 8% | inhibition [3] 3% | outcome [5] | outcome [6] | outcome [7] | outcome [8]

Cn1cnc(CCNC(=O)c2cccc(-c3cccc(-c4nc5ccc(C(F)(F)F)cc5[nH]4)c3)c2)c1
inactive: growth inhibition [1] 45% | inhibition [2] 37% | inhibition [3] 4% | outcome [5] | outcome [6] | outcome [7] | outcome [8]
active: growth inhibition [4] 100%

N#CN1CC[C@@H](OC(=O)N[C@@H]2C[C@H]2c2ccccc2)C1
inactive: inhibition [2] -1% | inhibition [3] -2% | outcome [5] | outcome [6] | outcome [7] | outcome [8]
active: growth inhibition [1] 56% | growth inhibition [4] 84%

N#Cc1ccc(-c2ccc(C(=O)NCCCCN3CCC(c4cn(CCO)c5ccccc45)CC3)cc2)cc1
active: growth inhibition [4] 93%
inactive: growth inhibition [1] 43% | inhibition [2] 23% | inhibition [3] 4% | outcome [5] | outcome [6] | outcome [7] | outcome [8]

N#Cc1cccc(/C=C/C(=O)NC2CCC(CCN3CCc4ccc(-c5cnccn5)cc4CC3)CC2)c1 (stereo not given)
inactive: growth inhibition [1] 47% | inhibition [2] 22% | inhibition [3] -1% | outcome [5] | outcome [6] | outcome [7] | outcome [8]
active: growth inhibition [4] 93%

O=C(Nc1nc2cc(S(=O)(=O)NCc3ccc(Cl)c(Cl)c3)ccc2n1CCCN1CCCC1)c1ccc(Cl)cc1
active: inhibition [2] 57% | growth inhibition [4] 89%
inactive: growth inhibition [1] 16% | inhibition [3] -1% | outcome [5] | outcome [6] | outcome [7] | outcome [8]

CCC(CO)NCC(O)Cn1c2ccc(Cl)cc2c2cc(Cl)ccc21 (stereo not given)
inactive: inhibition [2] 11% | inhibition [3] -2% | outcome [5] | outcome [6] | outcome [7] | outcome [8]
active: growth inhibition [1] 88% | growth inhibition [4] 96%

O=C(NCCCCN1CCN(c2cccc3ccccc23)CC1)c1ccc(NC(=O)c2ccc(Cl)cc2)cc1
active: growth inhibition [1] 64% | growth inhibition [4] 101%
inactive: inhibition [2] 38% | inhibition [3] 6% | outcome [5] | outcome [6] | outcome [7] | outcome [8]

Cc1cccc2[nH]c(-c3cccc(-c4cccc(NC(=O)Nc5ccccc5)c4)c3)nc12
inactive: inhibition [2] 8% | inhibition [3] -6% | outcome [5] | outcome [6] | outcome [7] | outcome [8]
active: growth inhibition [1] 64% | growth inhibition [4] 101%

CCCc1cc(OC)c(C[C@H]2c3cc(O)c(Cl)cc3CCN2C)cc1OC
inactive: inhibition [2] -3% | inhibition [3] -6% | outcome [5] | outcome [6] | outcome [7] | outcome [8]
active: growth inhibition [1] 98% | growth inhibition [4] 97%

CC(=O)NCCNc1cc(N2CCc3ncnc(Nc4ccc(OCc5c(F)cccc5F)c(Cl)c4)c3C2)ncn1
active: growth inhibition [1] 100% | inhibition [2] 55% | growth inhibition [4] 100%
inactive: inhibition [3] 4% | outcome [5] | outcome [6] | outcome [7] | outcome [8]

Cc1cc(NC(=O)Nc2ccc(I)c(OCCN(C)C)c2)ccc1Br
active: growth inhibition [4] 101%
inactive: growth inhibition [1] 42% | inhibition [2] 18% | inhibition [3] 4% | outcome [5] | outcome [6] | outcome [7] | outcome [8]

Cc1ccccc1C1CCN(C2CCC(NC(=O)/C=C/c3cccc(Cl)c3)CC2)CC1 (stereo not given)
inactive: growth inhibition [1] 34% | inhibition [3] -3% | outcome [5] | outcome [6] | outcome [7] | outcome [8]
active: inhibition [2] 70% | growth inhibition [4] 98%

O=C(Nc1ccc(F)cc1)c1nc2ccccc2nc1Cl
active: growth inhibition [1] 62% | growth inhibition [4] 80%
inactive: inhibition [2] 44% | inhibition [3] -1% | outcome [5] | outcome [6] | outcome [7] | outcome [8]

Cc1cc(CNCCCCCCCNCc2ccc(-c3ccccc3)cc2)ccc1O
inactive: growth inhibition [1] 6% | inhibition [2] 49% | inhibition [3] -2% | outcome [5] | outcome [6] | outcome [7] | outcome [8]
active: growth inhibition [4] 97%

COc1cc(Nc2nccc(N3CCC(NC(=O)Nc4cc(C)ccc4C)C3)n2)cc(OC)c1OC (stereo not given)
active: growth inhibition [1] 52% | growth inhibition [4] 91%
inactive: inhibition [2] 13% | inhibition [3] 4% | outcome [5] | outcome [6] | outcome [7] | outcome [8]

CN1CCc2cc(Br)c(O)cc2C1Cc1ccccc1Cl (stereo not given)
active: growth inhibition [1] 88% | growth inhibition [4] 98%
inactive: inhibition [2] 2% | inhibition [3] -2% | outcome [5] | outcome [6] | outcome [7] | outcome [8]

COc1ccc2nccc([C@@H](O)CN3CCC(NC(=O)C(=Cc4ccc(Cl)cc4Cl)c4ccc(-c5ccccc5)cc4)CC3)c2c1
inactive: inhibition [2] 1% | inhibition [3] -2% | outcome [5] | outcome [6] | outcome [7] | outcome [8]
active: growth inhibition [1] 98% | growth inhibition [4] 100%

CCc1ccc(CN2CCC(NC(=O)c3cc(-c4ccc(N(C)C)cc4)cs3)C2)cc1 (stereo not given)
inactive: growth inhibition [1] 7% | inhibition [2] 29% | inhibition [3] 3% | outcome [5] | outcome [6] | outcome [7] | outcome [8]
active: growth inhibition [4] 90%

Cc1cccc2[nH]c(-c3ccc(-c4cccc(CNCCNC(=O)c5ccnn5C)c4)cc3)nc12
inactive: inhibition [2] 17% | inhibition [3] -4% | outcome [5] | outcome [6] | outcome [7] | outcome [8]
active: growth inhibition [1] 92% | growth inhibition [4] 100%

O=C(OCc1ccccn1)c1nc2ccccc2[nH]1
active: growth inhibition [1] 97% | inhibition [2] 63% | growth inhibition [4] 92%
inactive: inhibition [3] -2% | outcome [5] | outcome [6] | outcome [7] | outcome [8]

COc1cccc2cc(C(=O)N[C@@H](CC(C)C)C(=O)N[C@H](/C=N/NC(=O)OC(C)(C)C)Cc3ccccc3)oc12
active: growth inhibition [1] 88% | growth inhibition [4] 99%
inactive: inhibition [2] 11% | inhibition [3] 0% | outcome [5] | outcome [6] | outcome [7] | outcome [8]

N#Cc1ccc(N2CCN(Cc3cccc(-c4ccc(-c5nc6ccc(C(F)(F)F)cc6[nH]5)s4)c3)CC2)nc1
inactive: inhibition [2] 31% | inhibition [3] -4% | outcome [5] | outcome [6] | outcome [7] | outcome [8]
active: growth inhibition [1] 52% | growth inhibition [4] 96%

NC1CCCN(Cc2cccc(-c3ccc(-c4nc5ccc(C(F)(F)F)cc5[nH]4)cc3)c2)C1 (stereo not given)
active: growth inhibition [1] 96% | growth inhibition [4] 99%
inactive: inhibition [2] 47% | inhibition [3] -3% | outcome [5] | outcome [6] | outcome [7] | outcome [8]

COc1ccc(OCCON)cc1
active: growth inhibition [4] 98%
inactive: growth inhibition [1] -3% | inhibition [2] 0% | inhibition [3] -2% | outcome [5] | outcome [6] | outcome [7] | outcome [8]

CC(C)CCn1c(Sc2ccc([N+](=O)[O-])cc2C(F)(F)F)nnc1-c1ccccc1Cl
active: growth inhibition [4] 99%
inactive: growth inhibition [1] 43% | inhibition [2] -5% | inhibition [3] 6% | outcome [5] | outcome [6] | outcome [7] | outcome [8]

Cc1[nH]c(C)c(-c2ccc(-c3cccc(C(F)(F)F)c3)nc2)c(=O)c1Br
inactive: inhibition [2] 28% | inhibition [3] -4% | outcome [5] | outcome [6] | outcome [7] | outcome [8]
active: growth inhibition [1] 96% | growth inhibition [4] 97%

O=C(NCCCN1CCC(Cc2ccccc2)CC1)c1cc2c(Cl)nc3ccccc3c2s1
active: growth inhibition [4] 98%
inactive: growth inhibition [1] 40% | inhibition [2] 22% | inhibition [3] -3% | outcome [5] | outcome [6] | outcome [7] | outcome [8]

O=S(=O)(NC1CCN(c2ccnc3ccccc23)C1)c1ccc(OC(F)(F)F)cc1 (stereo not given)
active: growth inhibition [4] 88%
inactive: growth inhibition [1] -1% | inhibition [2] 34% | inhibition [3] 5% | outcome [5] | outcome [6] | outcome [7] | outcome [8]

C[C@@H]1CN(c2ncc(-c3ccc(CNC4Cc5ccccc5C4)cc3)cn2)C[C@H](C)N1
inactive: inhibition [2] 27% | inhibition [3] -10% | outcome [5] | outcome [6] | outcome [7] | outcome [8]
active: growth inhibition [1] 78% | growth inhibition [4] 85%

O=C(N[C@@H](CC1CCCCC1)C(=O)NCCN1CCCCC1)c1ccc(O)c(-c2ccc(Cl)c(Cl)c2)c1
inactive: inhibition [2] 14% | inhibition [3] -6% | outcome [5] | outcome [6] | outcome [7] | outcome [8]
active: growth inhibition [1] 99% | growth inhibition [4] 97%

CNC(=O)C(C)N(c1ccc(Cl)cc1)c1nc(C(C)(C)C)cs1 (stereo not given)
inactive: inhibition [2] 0% | inhibition [3] 7% | outcome [5] | outcome [6] | outcome [7] | outcome [8]
active: growth inhibition [1] 98% | growth inhibition [4] 99%

COc1cc(NC(=O)c2cc([N+](=O)[O-])ccc2NC(=O)CNC2CCCCC2C)cc(OC)c1 (stereo not given)
inactive: inhibition [2] -2% | inhibition [3] 3% | outcome [5] | outcome [6] | outcome [7] | outcome [8]
active: growth inhibition [1] 78% | growth inhibition [4] 87%

O=C1CCCN1CCCNCc1ccc(-c2cccc(-c3nc4ccccc4[nH]3)c2)cc1
active: growth inhibition [4] 96%
inactive: growth inhibition [1] 0% | inhibition [2] 19% | inhibition [3] -5% | outcome [5] | outcome [6] | outcome [7] | outcome [8]

OCCCCCCNc1ccnc2[nH]c3ccc(I)cc3c12
active: growth inhibition [1] 61% | growth inhibition [4] 100%
inactive: inhibition [2] 27% | inhibition [3] -4% | outcome [5] | outcome [6] | outcome [7] | outcome [8]

O=C(NCCCCN1CCC(c2ccc(-c3ccco3)cc2)CC1)c1ccc(NC(=O)c2ccc(Cl)cc2)cc1
inactive: inhibition [2] 26% | inhibition [3] 6% | outcome [5] | outcome [6] | outcome [7] | outcome [8]
active: growth inhibition [1] 97% | growth inhibition [4] 100%
